Among the data in PubChem BioAssay (NCI) are growth inhibition values, retold here.

About 79,000 compounds went through this panel and 15% of them were active in at least one assay; those are over-represented in the sample as a whole. A number with no mark means an inactive call. The source made the active and inactive calls. Cut-off read from the data, not from the text of the source: active = growth inhibition above about 70%; inactive = the rest.

A short description of this assay: NCI Yeast Anticancer Drug Screen. Data for the rad52 strain (AID 147).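 Note: 0% = growth of vehicle-treated control cultures.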 Conditions: S. cerevisiae rad52 mutant growth inhibition, hits give high values. As to the method:
Growth inhibition of yeast strains with defined genetic alterations is measured as a screen for potential anti-cancer activity. Selected strains with alterations in DNA damage repair or cell cycle control were exposed to compounds and growth inhibition was measured relative to vehicle treated controls. The strain used in this assay is rad52

As for `Cc1cc2c(cc1C(=O)CCC(=O)O)CC1(C2)Cc2cc(C)c(C(=O)CCC(=O)O)cc2C1`, the growth inhibition is 3% (at 1.2 µM); 6% (at 3.7 µM); 11% (at 11.0 µM); 25% (at 33.0 µM); 47% (at 100.0 µM).
Turning to `CC1C(NNc2ccccc2)Oc2cc3c(cc2C1c1ccccc1O)OCO3` (stereo not given), the growth inhibition (at 1.2 µM) is 67%; the growth inhibition (at 3.7 µM) was 99% (active); the growth inhibition (at 11.0 µM) was 99% (active); the growth inhibition (at 33.0 µM) was 94% (active); the growth inhibition (at 100.0 µM) was 94% (active).
For `Cc1ccc(Nc2nc3c(=O)n(C)c(=O)n(C)c3nc2Nc2ccc(C)cc2)cc1`, the growth inhibition by setting is: (at 1.2 µM) -2%; (at 3.7 µM) 2%; (at 11.0 µM) 2%; (at 33.0 µM) 2%; (at 100.0 µM) 30%.
Turning to `O=C1CSc2cc([N+](=O)[O-])ccc2N1`, the growth inhibition (at 1.2 µM) is 10%; the growth inhibition (at 3.7 µM) is 6%; the growth inhibition (at 11.0 µM) was 9%; the growth inhibition (at 33.0 µM) was 16%; the growth inhibition (at 100.0 µM) is 15%.
Take `O=C(O)CNc1ccc(Cl)c(Cl)c1`: the growth inhibition is, setting by setting: (at 1.2 µM) -2%; (at 3.7 µM) 0%; (at 11.0 µM) 14%; (at 33.0 µM) 77% (active); (at 100.0 µM) 98% (active).
On to `COC(=O)C1=C(C)NC(C)=C(C(=O)OC)C1c1cccc(/[N+]([O-])=C/c2ccccc2)c1`, for which the growth inhibition by setting is: (at 1.2 µM) 1%; (at 3.7 µM) 2%; (at 11.0 µM) 9%; (at 33.0 µM) 23%; (at 100.0 µM) 90% (active).
The matching figures for `Cn1c(N)nc(-c2ccc(Cl)cc2)c1SSc1c(-c2ccc(Cl)cc2)nc(N)n1C`: -5%, -2%, 33%, 88% (active) and 98% (active).
The matching figures for `CC(C)c1cc(C(C)C)c(O)c(C([O-])[O-])c1.CC(C)c1cc(C(C)C)c(O)c(C([O-])[O-])c1.CC(C)c1cc(C(C)C)c(O)c(C([OH2+])[OH2+])c1.CC(C)c1cc(C(C)C)c(O)c(C([OH2+])[OH2+])c1.[Cu+2].[Cu+2].[OH3+].[OH3+]`: 5%, 12%, 26%, 61% and 92% (active).
